This is an account of results in PubChem BioAssay (NCATS).

In one test the test system is TAB109. In words: qHTS profiling for inhibitors of Plasmodium falciparum proliferation (AID 504749). Further: nearly all actives have a fitted effect of over 60% in size. As to conditions: P. falciparum in erythrocytes, SYBR Green DNA, 72 h; series mostly up to 28.7 µM. A digest of the protocol:
(§1)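 P. falciparum-infected erythrocytes (0.3% parasitemia, 2.5% hematocrit) incubated with compound 72 h at 37 C, 5% CO2. Parasite DNA detected by SYBR Green after lysis, overnight at room temperature; normalised to 0.29 uM artemisinin and DMSO.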

For another test, the system named is TAB113. The description is as above. As to conditions: P. falciparum in erythrocytes, SYBR Green DNA, 72 h; series mostly up to 28.7 µM. The procedure, abridged:
as §1

The next test has as its system TAB165. Described as above. As to conditions: P. falciparum in erythrocytes, SYBR Green DNA, 72 h; series mostly up to 28.7 µM. A digest of the protocol: as §1
The subject of a further test is W2. Described as above. The settings on record: P. falciparum in erythrocytes, SYBR Green DNA, 72 h; series mostly up to 28.7 µM. The procedure, abridged:
as §1

The test system of the next test is CRL-7250. In words: Cytotoxic Profiling of Annotated Libraries Using Quantitative High-Throughput Screening (AID 1296008). Further: nearly all actives have a fitted effect of over 60% in size. On max response: on the % scale 0 is the no-effect control and ±100 the full control effect. As to conditions: Five cell lines viability, CellTiter-Glo ATP luminescence, 48-72 h; max response: hits give low values. The procedure, abridged: (§2)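 Cells exposed to compounds for 48 or 72 hr at 37 degrees Celsius. Viability read as ATP-coupled luminescence with CellTiter-Glo after 10 min at room temperature.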
(In ATP-based viability assays light output follows the ATP content of the culture.)

For a further test, the system named is HEK293. Described as above. The settings on record: Five cell lines viability, CellTiter-Glo ATP luminescence, 48-72 h; max response: hits give low values. A digest of the protocol:
as §2

Test [1] deals with NIH3T3. Described as above. As to conditions: Five cell lines viability, CellTiter-Glo ATP luminescence, 48-72 h; max response: hits give low values. A digest of the protocol:
as §2

In a further test the test system is MCC-13. In words: qHTS assay to identify novel small-molecules to repurpose for Merkel cell carcinoma treatment (AID 1296009). Further: nearly all actives have a fitted effect of over 60% in size. On activity change, negative = cytotoxicity: on the % scale 0 is the no-effect control and ±100 the full control effect. The settings on record: MCC and control cell lines, CellTiter-Glo viability, 72 h; series mostly up to 46 µM. A digest of the protocol: (§3)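 Cells were treated for 72 hr at 37 degree celsius with compounds in 8- or 11-point dose response. Viability was read by CellTiter-Glo luminescence, normalized to no-cell (cytotoxicity) and DMSO controls.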

The subject of another test is MCC-26. The description is as above. As to conditions: MCC and control cell lines, CellTiter-Glo viability, 72 h; series mostly up to 46 µM. A digest of the protocol:
as §3

The test system of another test is MKL-1. The test is described as above. As to conditions: MCC and control cell lines, CellTiter-Glo viability, 72 h; series mostly up to 46 µM. The procedure, abridged:
as §3

For another test, the system named is MKL-2. The description is as above. As to conditions: MCC and control cell lines, CellTiter-Glo viability, 72 h; series mostly up to 46 µM. A digest of the protocol:
as §3

A further test concerns UISO. The test is described as above. The settings on record: MCC and control cell lines, CellTiter-Glo viability, 72 h; series mostly up to 46 µM. The procedure, abridged:
as §3

A further test has as its system WaGa. The description is as above. The settings on record: MCC and control cell lines, CellTiter-Glo viability, 72 h; series mostly up to 46 µM. The procedure, abridged:
as §3

Another test deals with C33A. In words: Primary qHTS to identify gynecologic anti-cancer compounds using libraries of approved drugs and bioactive compounds (AID 1345084). Further: nearly all actives have a fitted effect of over 55% in size. The settings on record: Gynecologic cancer cell panel viability, ATPlite luminescence, 48 h; series mostly up to 57.5 µM. A digest of the protocol:
(§4)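 In this quantitative HTS, cell killing is estimated from loss of ATP-dependent luciferase light. Cells see five compound concentrations over a 48 h exposure.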
A general note: qHTS replaces the single test concentration by a dilution series.

The test system of another test is CAOV3. The test is described as above. As to conditions: Gynecologic cancer cell panel viability, ATPlite luminescence, 48 h; series mostly up to 57.5 µM. The procedure, abridged:
as §4

Test [2] relates to HaCat. In words: Cytotoxic Profiling of Annotated Libraries Using Quantitative High-Throughput Screening (AID 1296008). Further: nearly all actives have a fitted effect of over 60% in size. On max response: on the % scale 0 is the no-effect control and ±100 the full control effect. As to conditions: Five cell lines viability, CellTiter-Glo ATP luminescence, 48-72 h; max response: hits give low values. A digest of the protocol:
as §2

A further test concerns KB-3-1. The test is described as above. The settings on record: Five cell lines viability, CellTiter-Glo ATP luminescence, 48-72 h; max response: hits give low values. A digest of the protocol:
as §2

The test system of test [3] is HACAT. In words: qHTS assay to identify novel small-molecules to repurpose for Merkel cell carcinoma treatment (AID 1296009). Further: nearly all actives have a fitted effect of over 60% in size. On activity change, negative = cytotoxicity: on the % scale 0 is the no-effect control and ±100 the full control effect. The settings on record: MCC and control cell lines, CellTiter-Glo viability, 72 h; at 44.8 µM (top of the series) unless noted. A digest of the protocol:
as §3

The next test has as its system HEK293T. The test is described as above. The settings on record: MCC and control cell lines, CellTiter-Glo viability, 72 h; at 44.8 µM (top of the series) unless noted. A digest of the protocol:
as §3

For test [4], the system named is NIH3T3. Described as above. The settings on record: MCC and control cell lines, CellTiter-Glo viability, 72 h; at 44.8 µM (top of the series). A digest of the protocol: as §3

Values joined by “and” are separate entries in the source; they are usually repeats but may differ in a detail not shown here. Equal entries are not always repeated. Results filed as inconclusive are left out. A number with no mark means an inactive call. Active and inactive are the calls of the source. The call rests on the fitted dose curve; in most records, active means well fitted curve in the direction sought with a large enough effect; inconclusive means small, poorly fitted or top-dose-only effect, or another doubt; inactive means no such curve, though single readings can be large; an effect the other way counts as inactive or inconclusive.
Potency means the concentration at half of the fitted maximal effect.

On to `N=C(N)N1CCc2ccccc2C1`, for which the Potency result in the test on TAB109, with TAB113, in the test with TAB165 and in the test with W2 was “inactive” throughout. Further, the max response in the test on CRL-7250 was -4.65%; in the test with HEK293, -8.82%; in the test on NIH3T3 [1] it was -1.16%. In addition, the activity change, negative = cytotoxicity is 22.3% [at 4.84 µM] with MCC-13; -4.65% [at 4.84 µM] in the test with MCC-26; -2.59% [at 4.84 µM] in the test on MKL-1; -8.08% [at 4.84 µM] in the test with MKL-2; -8.38% [at 4.84 µM] in the test on UISO; -9.27% [at 4.84 µM] in the test with WaGa. Besides, the values for the activity change, negative = cytotoxicity in the test with C33A and in the test on CAOV3 were -2.35% [at 6.55 µM] and 8.37% [at 6.55 µM], respectively.

As for `O=C(CCN1CCN2CCCC2C1)N1c2ccccc2Sc2ccc(Cl)cc21` (stereo unspecified), the Potency entry in the test with TAB113, with MCC-13, in the test on MCC-26, with MKL-1, with UISO and in the test on WaGa was “inactive” in each case. For the same compound, the Potency result with C33A and with CAOV3 was “inactive” in each case. In addition, in the test with W2, the Potency was 3.01 µM (active). In addition, the max response was -7.08% with CRL-7250, 7.31% in the test with KB-3-1 and 3.25% in the test on NIH3T3 [1]. In addition, in the test on HaCat [2], the call was inactive. Besides, in the test with HACAT [3], the outcome is “inactive [at 17.4 µM]”.

Take `COc1ccc(CN(CCN(C)C)c2ncccn2)cc1`: the Potency entry in the test on TAB109, in the test on TAB113, in the test on TAB165, in the test on MCC-13, in the test with MCC-26 and in the test on MKL-1 was “inactive” in each case. In addition, the Potency entry in the test with MKL-2, in the test with UISO, in the test on WaGa, in the test with C33A and in the test on CAOV3 was “inactive” throughout. In addition, the Potency in the test with W2 is 5.36 µM (active). The max response in the test on CRL-7250 is 0.19%; in the test on NIH3T3 [1], -1.92%. Also, the compound was called inactive with HEK293 and in the test with HEK293T.

For the compound `NC(=O)n1c(O)c(C(=O)c2cccs2)c2cc(Cl)ccc21`, the Potency entry in the test on TAB109, in the test with TAB113, with TAB165, with MCC-13, in the test with MCC-26 and in the test with MKL-1 was “inactive” throughout. Moreover, the Potency entry in the test with MKL-2, in the test with C33A and in the test on CAOV3 was “inactive” in each case. For the same compound, the max response in the test on CRL-7250 was 4.52%; in the test on KB-3-1, 2.04%; in the test with NIH3T3 [1], 0.218%. Also, the result in the test with HaCat [2] and with HACAT [3] was inactive.

`CCOC(=O)C(C#N)=C(c1ccccc1)c1ccccc1`: the Potency entry with TAB109, in the test on TAB113, in the test on TAB165, with W2, with MCC-13 and with MCC-26 was “inactive” throughout. Further, the Potency entry in the test with MKL-1, in the test on MKL-2, in the test with UISO, in the test with WaGa, in the test on C33A and with CAOV3 was “inactive” in each case. For the same compound, the max response in the test with CRL-7250 was -5.66%; in the test on HaCat [2], -20.2%; with KB-3-1, 1.81%; with NIH3T3 [1], 3.96%.

Regarding `CCc1cc(Cl)c(OC)c(C(=O)NC[C@@H]2CCCN2CC)c1O`, the max response is 3.41% in the test with CRL-7250; -11.4% and -0.677% and -21.5% in the test with KB-3-1; 4.04% in the test on NIH3T3 [1]. Further, the result with HaCat [2] and in the test on HACAT [3] was inactive. The Potency entry in the test on MCC-13, with MCC-26, in the test with MKL-1, with MKL-2, with UISO and in the test on WaGa was “inactive” in each case. Also, the Potency result in the test with C33A and with CAOV3 was “inactive” each time.

With `CCCN(CCc1cccs1)[C@H]1CCc2c(O)cccc2C1`, the Potency in the test with TAB109 is 7.08 µM (active); in the test on TAB113, 4.47 µM (active); with TAB165, 4.47 µM (active); with W2 it was 1.35 µM (active). The values for the max response with CRL-7250 and in the test with KB-3-1 were -5.8% and 5.8%, respectively. The compound was classed as inactive in the test with HaCat [2], with NIH3T3 [1], in the test with HACAT [3] and in the test with NIH3T3 [4]. The Potency result in the test with MCC-13, in the test on MCC-26, in the test on MKL-1, in the test with MKL-2, in the test on UISO and with C33A was “inactive” in each case. In the test on CAOV3, the Potency entry was “inactive”.

For `OCCOCCN1CCN(C2=Nc3ccccc3Sc3ccccc32)CC1`, the Potency result with TAB109, with TAB113, with TAB165, with MCC-13, with MCC-26 and in the test on MKL-1 was “inactive” in each case. Also, the Potency result in the test on MKL-2, in the test on UISO, in the test with WaGa and in the test with C33A was “inactive” throughout. In addition, in the test on W2, the Potency was 4.26 µM (active). Besides, the max response in the test on CRL-7250 was -6.31%; in the test with KB-3-1, -2.1%; with NIH3T3 [1], -7.78%. In addition, the result in the test with HaCat [2] and with HACAT [3] was inactive.

As to `CC1CCc2c(N3CCC(O)CC3)c(F)cc3c(=O)c(C(=O)O)cn1c23` (stereo unspecified), the max response in the test with CRL-7250 is -8.92%; with HaCat [2], -5.2%; in the test with KB-3-1, 15%; with NIH3T3 [1], -20%. The Potency result in the test with MCC-13, in the test on MCC-26, with MKL-1, with MKL-2, in the test on UISO and in the test on WaGa was “inactive” in each case. Besides, the Potency result with C33A and in the test on CAOV3 was “inactive” throughout.

As to `O=C(CN1CCN(Cc2ccc3c(c2)OCO3)CC1)N1c2ccccc2Sc2ccccc21`, the Potency was 3.55 µM (active) with TAB109, 10 µM (active) in the test with TAB165 and 6.01 µM (active) with W2. Besides, the max response in the test with CRL-7250 was -6.96%; with KB-3-1, 6.91%. Besides, the call in the test with HaCat [2], with NIH3T3 [1], with HACAT [3] and with NIH3T3 [4] was inactive. Also, the Potency result in the test on MCC-13, in the test with MCC-26, with MKL-1, in the test on MKL-2, with UISO and in the test on WaGa was “inactive” in each case. Moreover, the Potency entry with C33A and in the test with CAOV3 was “inactive” in each case.

As for `C[C@@]12C(=O)OC(=O)[C@]1(C)C1CCC2O1`, the Potency in the test with CRL-7250 was 2.99 µM (active); in the test with HEK293 it was 7.5 µM (active); with NIH3T3 [1], 9.44 µM (active); with MCC-13 it was 3.76 µM (active); in the test on MCC-26, 4.22 µM (active); in the test on MKL-1, 3.76 µM (active). Moreover, the Potency was 2.66 µM (active) with UISO and 0.631 µM (active) with CAOV3.

Regarding `CCCCCCCCCCC[C@@H](C[C@@H]1OC(=O)[C@H]1CCCCCC)OC(=O)[C@H](CC(C)C)NC=O`, the call in the test with CRL-7250, in the test with HaCat [2] and in the test with HACAT [3] was inactive. Moreover, the max response in the test with KB-3-1 is -9.82%; with NIH3T3 [1] it was 1.98%. Moreover, the Potency result in the test on MCC-13, with MCC-26, with MKL-1, in the test on MKL-2, with UISO and with WaGa was “inactive” in each case. Further, the Potency result in the test on C33A and in the test on CAOV3 was “inactive” in each case.
